Test results: article PMC7862700, “An all-to-all approach to the identification of sequence-specific readers for epigenetic DNA modifications on cytosine”

Tests used:
Assay in all cases: DAPPL (digital affinity profiling via proximity ligation, sequencing); 10 mM Tris-HCl pH 7.5, 50 mM NaCl, 1 mM DTT, 4% glycerol, room temperature, 30 min; GST-TFs on glutathione beads, 16-mer random dsDNA library, 0.1% formaldehyde crosslink after washing; high values mean tight binding
FEV = target: T1, FEV (Homo sapiens, UniProt Q99581 1-238); settings: protein: recombinant; tags: N-terminal GST; dsDNA, one strand shown
T1 sequence: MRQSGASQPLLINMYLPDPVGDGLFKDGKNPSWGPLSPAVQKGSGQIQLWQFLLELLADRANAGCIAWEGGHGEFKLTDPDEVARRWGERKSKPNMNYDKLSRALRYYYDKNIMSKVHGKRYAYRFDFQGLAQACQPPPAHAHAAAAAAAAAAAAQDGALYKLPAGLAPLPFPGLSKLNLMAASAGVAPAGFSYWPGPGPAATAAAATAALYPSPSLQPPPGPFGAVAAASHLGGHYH
Summary of the method: (§1)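 The binding signal reported is, for every hexamer, its read frequency for a factor over its read frequency for the tag-only sample. Reads came from pools of yeast-expressed, GST-fused human transcription factors on glutathione beads, barcoded with DNA and mixed with that sample, which were incubated with 200 nmole of a random double-stranded 16-mer DNA library in Tris/NaCl/DTT/glycerol buffer at room temperature for 30 min. After washing, the pools were crosslinked with 0.1% formaldehyde, proximity-ligated with BsaI/T4 ligase for 1 h at 37 °C, PCR-amplified and sequenced on an Illumina NextSeq500.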

ETV5 = ETV5 (Homo sapiens, UniProt P41161 1-510); settings: protein: recombinant; tags: N-terminal GST; dsDNA, one strand shown
ETV5, sequence (P41161 whole entry): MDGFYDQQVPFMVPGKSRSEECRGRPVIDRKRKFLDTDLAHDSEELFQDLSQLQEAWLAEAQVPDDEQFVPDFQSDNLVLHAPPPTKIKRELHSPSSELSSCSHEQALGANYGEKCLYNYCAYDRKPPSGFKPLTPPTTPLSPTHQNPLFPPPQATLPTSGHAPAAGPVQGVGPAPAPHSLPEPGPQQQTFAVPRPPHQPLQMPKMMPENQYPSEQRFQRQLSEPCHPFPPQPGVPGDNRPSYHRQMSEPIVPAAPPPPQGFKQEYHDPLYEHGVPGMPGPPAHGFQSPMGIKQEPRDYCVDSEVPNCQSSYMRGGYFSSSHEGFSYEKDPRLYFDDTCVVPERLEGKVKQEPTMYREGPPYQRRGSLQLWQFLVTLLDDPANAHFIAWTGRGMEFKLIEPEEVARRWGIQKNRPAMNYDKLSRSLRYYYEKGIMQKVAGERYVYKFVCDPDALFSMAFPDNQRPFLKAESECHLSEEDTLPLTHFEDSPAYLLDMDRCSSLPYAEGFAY
Summary of the method: as §1

HSF1 = HSF1 (Homo sapiens, UniProt Q00613 1-529); settings: protein: recombinant; tags: N-terminal GST; chain copies: 3; dsDNA, one strand shown
HSF1, sequence (Q00613 whole entry): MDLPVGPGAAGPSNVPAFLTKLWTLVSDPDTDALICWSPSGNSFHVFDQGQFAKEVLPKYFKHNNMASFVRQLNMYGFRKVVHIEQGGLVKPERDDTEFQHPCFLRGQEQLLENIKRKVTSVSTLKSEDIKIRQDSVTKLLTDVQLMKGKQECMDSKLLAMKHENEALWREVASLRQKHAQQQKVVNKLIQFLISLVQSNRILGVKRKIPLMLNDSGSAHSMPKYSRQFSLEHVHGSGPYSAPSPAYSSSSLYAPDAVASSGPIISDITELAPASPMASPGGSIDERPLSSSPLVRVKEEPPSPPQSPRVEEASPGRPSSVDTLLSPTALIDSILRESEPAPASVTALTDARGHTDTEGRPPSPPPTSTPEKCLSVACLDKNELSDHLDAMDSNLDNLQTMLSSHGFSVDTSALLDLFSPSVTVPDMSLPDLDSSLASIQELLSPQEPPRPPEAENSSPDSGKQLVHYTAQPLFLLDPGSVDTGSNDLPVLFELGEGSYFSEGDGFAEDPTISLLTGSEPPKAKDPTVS
Summary of the method: as §1

SPIC = target: T2, SPIC (Homo sapiens, UniProt Q8N5J4 1-248); settings: protein: recombinant; tags: N-terminal GST; dsDNA, one strand shown
T2 sequence: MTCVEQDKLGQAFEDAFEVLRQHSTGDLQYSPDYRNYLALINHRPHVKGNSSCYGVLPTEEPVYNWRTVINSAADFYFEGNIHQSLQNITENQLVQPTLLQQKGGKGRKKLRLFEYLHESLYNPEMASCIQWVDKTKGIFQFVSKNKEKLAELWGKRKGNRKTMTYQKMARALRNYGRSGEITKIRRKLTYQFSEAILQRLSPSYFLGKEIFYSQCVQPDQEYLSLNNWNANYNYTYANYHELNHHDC
Summary of the method: as §1

ELF4 = ELF4 (Homo sapiens, UniProt Q99607 1-663); settings: protein: recombinant; tags: N-terminal GST; dsDNA, one strand shown
ELF4, sequence (Q99607 whole entry): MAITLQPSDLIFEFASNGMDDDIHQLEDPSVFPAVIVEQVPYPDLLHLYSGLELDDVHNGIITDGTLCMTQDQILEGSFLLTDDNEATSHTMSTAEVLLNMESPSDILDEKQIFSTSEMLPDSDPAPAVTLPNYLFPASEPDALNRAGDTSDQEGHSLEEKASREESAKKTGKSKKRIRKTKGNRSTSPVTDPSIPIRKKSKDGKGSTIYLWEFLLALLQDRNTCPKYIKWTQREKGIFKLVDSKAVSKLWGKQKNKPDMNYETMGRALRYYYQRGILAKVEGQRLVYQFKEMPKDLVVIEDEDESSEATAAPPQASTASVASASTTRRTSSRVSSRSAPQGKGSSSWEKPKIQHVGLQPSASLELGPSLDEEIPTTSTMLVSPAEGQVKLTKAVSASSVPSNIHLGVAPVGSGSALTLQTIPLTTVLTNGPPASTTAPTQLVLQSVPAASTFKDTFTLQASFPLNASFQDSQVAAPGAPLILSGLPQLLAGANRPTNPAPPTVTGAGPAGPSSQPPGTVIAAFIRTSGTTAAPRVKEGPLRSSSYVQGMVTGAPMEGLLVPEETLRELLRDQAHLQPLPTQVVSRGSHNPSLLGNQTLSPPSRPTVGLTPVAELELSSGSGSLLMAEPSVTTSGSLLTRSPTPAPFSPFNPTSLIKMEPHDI
Summary of the method: as §1

ELK4 = target: T3, ELK4 (Homo sapiens, UniProt P28324-2 1-405); settings: protein: recombinant; tags: N-terminal GST; dsDNA, one strand shown
T3 sequence: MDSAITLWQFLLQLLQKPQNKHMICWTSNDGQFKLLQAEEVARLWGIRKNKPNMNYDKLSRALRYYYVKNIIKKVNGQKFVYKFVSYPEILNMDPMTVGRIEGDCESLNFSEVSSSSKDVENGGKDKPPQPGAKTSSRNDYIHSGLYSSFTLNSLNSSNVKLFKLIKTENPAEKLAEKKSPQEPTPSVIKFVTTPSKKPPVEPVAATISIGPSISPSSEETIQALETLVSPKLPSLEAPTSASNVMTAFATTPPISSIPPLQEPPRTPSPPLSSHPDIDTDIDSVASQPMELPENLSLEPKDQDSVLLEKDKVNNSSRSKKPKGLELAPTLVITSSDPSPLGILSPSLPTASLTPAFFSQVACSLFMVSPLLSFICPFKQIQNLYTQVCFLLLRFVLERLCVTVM
Summary of the method: as §1

ETV2 = target: T4, ETV2 (Homo sapiens, UniProt O00321 1-342); settings: protein: recombinant; tags: N-terminal GST; dsDNA, one strand shown
T4 sequence: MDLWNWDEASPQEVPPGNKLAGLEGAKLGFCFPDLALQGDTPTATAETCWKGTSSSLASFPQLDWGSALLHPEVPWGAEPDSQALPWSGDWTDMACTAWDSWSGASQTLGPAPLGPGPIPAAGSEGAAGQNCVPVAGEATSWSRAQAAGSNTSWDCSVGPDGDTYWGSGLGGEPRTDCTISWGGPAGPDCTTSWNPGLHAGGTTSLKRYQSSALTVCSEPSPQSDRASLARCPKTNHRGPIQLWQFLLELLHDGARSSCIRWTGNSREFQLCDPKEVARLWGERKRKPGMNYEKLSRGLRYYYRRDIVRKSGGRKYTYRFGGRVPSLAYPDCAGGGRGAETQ
Summary of the method: as §1

ETV1 = ETV1 (Homo sapiens, UniProt P50549 1-477); settings: protein: recombinant; tags: N-terminal GST; dsDNA, one strand shown
ETV1, sequence (P50549 whole entry): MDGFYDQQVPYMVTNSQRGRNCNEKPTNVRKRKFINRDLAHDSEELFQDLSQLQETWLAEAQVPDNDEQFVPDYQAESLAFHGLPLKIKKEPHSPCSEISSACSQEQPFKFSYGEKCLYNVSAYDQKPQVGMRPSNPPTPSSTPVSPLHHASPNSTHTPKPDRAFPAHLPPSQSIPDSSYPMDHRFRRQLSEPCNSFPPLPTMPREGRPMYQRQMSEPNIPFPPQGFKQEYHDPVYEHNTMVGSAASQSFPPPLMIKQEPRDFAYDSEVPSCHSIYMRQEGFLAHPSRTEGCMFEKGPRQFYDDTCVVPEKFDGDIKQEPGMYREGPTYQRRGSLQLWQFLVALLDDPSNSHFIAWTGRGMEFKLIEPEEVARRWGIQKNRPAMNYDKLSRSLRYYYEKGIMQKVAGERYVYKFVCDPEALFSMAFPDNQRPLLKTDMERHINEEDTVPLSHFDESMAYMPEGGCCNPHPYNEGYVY
Summary of the method: as §1

ERF = target: T5, ERF (Homo sapiens, UniProt P50548 1-548); settings: protein: recombinant; tags: N-terminal GST; dsDNA, one strand shown
T5 sequence: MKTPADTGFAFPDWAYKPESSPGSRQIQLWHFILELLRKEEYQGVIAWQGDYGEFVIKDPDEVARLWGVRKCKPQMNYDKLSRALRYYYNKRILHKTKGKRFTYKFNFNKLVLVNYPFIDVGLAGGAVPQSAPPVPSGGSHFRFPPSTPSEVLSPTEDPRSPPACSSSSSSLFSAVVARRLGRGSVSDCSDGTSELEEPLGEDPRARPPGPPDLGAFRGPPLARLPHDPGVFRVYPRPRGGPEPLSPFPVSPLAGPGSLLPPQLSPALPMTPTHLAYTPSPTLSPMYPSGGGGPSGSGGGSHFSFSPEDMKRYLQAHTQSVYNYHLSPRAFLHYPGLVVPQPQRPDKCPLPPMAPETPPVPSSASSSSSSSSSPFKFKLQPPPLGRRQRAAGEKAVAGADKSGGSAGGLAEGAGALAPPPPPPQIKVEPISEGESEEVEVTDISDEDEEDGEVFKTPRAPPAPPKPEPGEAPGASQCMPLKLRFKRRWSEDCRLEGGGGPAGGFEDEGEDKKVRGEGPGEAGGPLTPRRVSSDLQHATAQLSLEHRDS
Summary of the method: as §1

ETV3L = target: T6, ETV3L (Homo sapiens, UniProt Q6ZN32 1-361); settings: protein: recombinant; tags: N-terminal GST; dsDNA, one strand shown
T6 sequence: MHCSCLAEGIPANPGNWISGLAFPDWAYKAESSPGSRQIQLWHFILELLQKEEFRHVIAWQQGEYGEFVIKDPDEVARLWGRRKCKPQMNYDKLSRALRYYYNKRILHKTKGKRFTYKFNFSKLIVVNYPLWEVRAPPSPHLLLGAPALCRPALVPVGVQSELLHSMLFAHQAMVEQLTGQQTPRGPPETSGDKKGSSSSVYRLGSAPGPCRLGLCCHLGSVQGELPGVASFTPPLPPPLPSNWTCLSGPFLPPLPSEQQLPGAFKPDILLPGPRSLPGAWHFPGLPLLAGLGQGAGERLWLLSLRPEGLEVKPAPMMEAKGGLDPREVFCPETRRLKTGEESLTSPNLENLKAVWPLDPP
Summary of the method: as §1

ETS2 = target: T7, ETS2 (Homo sapiens, UniProt P15036 1-469); settings: protein: recombinant; tags: N-terminal GST; dsDNA, one strand shown
T7 sequence: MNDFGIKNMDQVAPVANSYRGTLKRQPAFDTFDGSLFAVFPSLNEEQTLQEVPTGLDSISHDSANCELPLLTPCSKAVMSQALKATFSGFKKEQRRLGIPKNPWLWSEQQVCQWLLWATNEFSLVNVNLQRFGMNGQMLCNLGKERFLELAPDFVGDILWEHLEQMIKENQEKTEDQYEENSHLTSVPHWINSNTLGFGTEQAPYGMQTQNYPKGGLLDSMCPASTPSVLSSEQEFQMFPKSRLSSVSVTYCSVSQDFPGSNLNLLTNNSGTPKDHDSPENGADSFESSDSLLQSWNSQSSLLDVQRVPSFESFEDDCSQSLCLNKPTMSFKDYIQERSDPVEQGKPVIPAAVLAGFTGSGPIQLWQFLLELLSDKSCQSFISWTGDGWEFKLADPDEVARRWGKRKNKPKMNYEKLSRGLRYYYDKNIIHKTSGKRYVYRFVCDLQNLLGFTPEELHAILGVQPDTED
Summary of the method: as §1

SPDEF = target: T8, SPDEF (Homo sapiens, UniProt O95238 1-335); settings: protein: recombinant; tags: N-terminal GST; dsDNA, one strand shown
T8 sequence: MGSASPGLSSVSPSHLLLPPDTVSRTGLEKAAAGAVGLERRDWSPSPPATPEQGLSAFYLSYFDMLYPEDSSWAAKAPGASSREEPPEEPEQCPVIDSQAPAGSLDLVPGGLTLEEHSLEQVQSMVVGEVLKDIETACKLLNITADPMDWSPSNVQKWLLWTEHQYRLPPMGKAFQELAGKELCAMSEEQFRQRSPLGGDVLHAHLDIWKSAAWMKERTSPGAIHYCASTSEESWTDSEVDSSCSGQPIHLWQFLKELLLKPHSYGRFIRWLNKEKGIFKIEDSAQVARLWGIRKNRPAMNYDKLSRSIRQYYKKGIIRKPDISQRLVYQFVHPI
Summary of the method: as §1

ETV7 = target: T9, ETV7 (Homo sapiens, UniProt Q9Y603 1-341); settings: protein: recombinant; tags: N-terminal GST; dsDNA, one strand shown
T9 sequence: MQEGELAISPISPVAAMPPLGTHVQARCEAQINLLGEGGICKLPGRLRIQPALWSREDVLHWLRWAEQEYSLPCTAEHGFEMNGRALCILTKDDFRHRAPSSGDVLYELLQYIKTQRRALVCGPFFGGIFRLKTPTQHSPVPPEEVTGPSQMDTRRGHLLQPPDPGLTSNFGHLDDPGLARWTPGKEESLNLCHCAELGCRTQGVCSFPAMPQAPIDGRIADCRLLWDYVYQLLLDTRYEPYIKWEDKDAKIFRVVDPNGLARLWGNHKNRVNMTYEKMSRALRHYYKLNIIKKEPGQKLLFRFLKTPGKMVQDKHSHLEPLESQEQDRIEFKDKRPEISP
Summary of the method: as §1

ELF5 = target: T10, ELF5 (Homo sapiens, UniProt Q9UKW6-2 1-255); settings: protein: recombinant; tags: N-terminal GST; dsDNA, one strand shown
T10 sequence: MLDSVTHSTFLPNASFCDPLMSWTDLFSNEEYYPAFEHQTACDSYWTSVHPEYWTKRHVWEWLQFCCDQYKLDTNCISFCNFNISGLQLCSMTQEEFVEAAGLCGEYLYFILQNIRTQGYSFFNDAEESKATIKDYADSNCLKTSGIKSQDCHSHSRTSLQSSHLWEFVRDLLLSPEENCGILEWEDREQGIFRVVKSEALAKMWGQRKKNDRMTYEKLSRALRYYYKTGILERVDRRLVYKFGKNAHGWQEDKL
Summary of the method: as §1

ETV3 = target: T11, ETV3 (Homo sapiens, UniProt P41162-2 1-143); settings: protein: recombinant; tags: N-terminal GST; dsDNA, one strand shown
T11 sequence: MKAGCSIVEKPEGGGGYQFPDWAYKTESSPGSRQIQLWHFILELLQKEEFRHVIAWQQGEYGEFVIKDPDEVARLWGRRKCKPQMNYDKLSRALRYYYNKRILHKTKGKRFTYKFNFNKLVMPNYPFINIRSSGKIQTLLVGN
Summary of the method: as §1

ETV6 = ETV6 (Homo sapiens, UniProt P41212 1-452); settings: protein: recombinant; tags: N-terminal GST; dsDNA, one strand shown
ETV6, sequence (P41212 whole entry): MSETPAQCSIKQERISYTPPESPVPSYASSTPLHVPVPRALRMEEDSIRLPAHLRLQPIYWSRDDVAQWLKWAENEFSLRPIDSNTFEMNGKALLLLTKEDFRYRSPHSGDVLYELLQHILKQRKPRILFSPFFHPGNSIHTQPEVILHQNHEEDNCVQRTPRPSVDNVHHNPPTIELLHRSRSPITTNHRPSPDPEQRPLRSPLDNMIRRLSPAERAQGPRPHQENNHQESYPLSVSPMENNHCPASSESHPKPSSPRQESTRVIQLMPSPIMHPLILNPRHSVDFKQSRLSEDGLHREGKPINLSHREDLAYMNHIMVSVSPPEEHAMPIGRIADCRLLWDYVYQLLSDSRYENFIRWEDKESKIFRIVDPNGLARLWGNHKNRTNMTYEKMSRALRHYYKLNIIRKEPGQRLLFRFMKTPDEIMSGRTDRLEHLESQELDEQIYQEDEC
Summary of the method: as §1

CRX = CRX (Homo sapiens, UniProt O43186 1-299); settings: protein: recombinant; tags: N-terminal GST; dsDNA, one strand shown
CRX, sequence (O43186 whole entry): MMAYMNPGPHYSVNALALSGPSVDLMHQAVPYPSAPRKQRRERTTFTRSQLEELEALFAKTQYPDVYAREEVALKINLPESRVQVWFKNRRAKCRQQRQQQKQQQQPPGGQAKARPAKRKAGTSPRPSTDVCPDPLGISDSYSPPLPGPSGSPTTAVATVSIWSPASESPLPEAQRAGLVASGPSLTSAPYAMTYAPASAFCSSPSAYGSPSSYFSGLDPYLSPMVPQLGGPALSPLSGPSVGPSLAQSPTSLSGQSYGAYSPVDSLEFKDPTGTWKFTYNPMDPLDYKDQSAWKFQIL
Summary of the method: as §1

Sequence | binding signal (FEV) | binding signal (ETV5) | binding signal (HSF1) | binding signal (SPIC) | binding signal (ELF4) | binding signal (ELK4) | binding signal (ETV2) | binding signal (ETV1) | binding signal (ERF) | binding signal (ETV3L) | binding signal (ETS2) | binding signal (SPDEF) | binding signal (ETV7) | binding signal (ELF5) | binding signal (ETV3) | binding signal (ETV6) | binding signal (CRX)
CACTCG | 1.22 fold enrichment (6-mer frequency, TF over GST control) | 1.13 fold enrichment (6-mer frequency, TF over GST control) | 1.16 fold enrichment (6-mer frequency, TF over GST control) | 1.08 fold enrichment (6-mer frequency, TF over GST control) | 1.2 fold enrichment (6-mer frequency, TF over GST control) | 1.24 fold enrichment (6-mer frequency, TF over GST control) | 1.2 fold enrichment (6-mer frequency, TF over GST control) | 1.09 fold enrichment (6-mer frequency, TF over GST control) | 1.1 fold enrichment (6-mer frequency, TF over GST control) | 1.11 fold enrichment (6-mer frequency, TF over GST control) | 1.22 fold enrichment (6-mer frequency, TF over GST control) | 1.04 fold enrichment (6-mer frequency, TF over GST control) | 1.13 fold enrichment (6-mer frequency, TF over GST control) | 1.05 fold enrichment (6-mer frequency, TF over GST control) | 1.09 fold enrichment (6-mer frequency, TF over GST control) | 1.1 fold enrichment (6-mer frequency, TF over GST control) | 
TTTCGC | 1.16 fold enrichment (6-mer frequency, TF over GST control) | 1.08 fold enrichment (6-mer frequency, TF over GST control) | 1.32 fold enrichment (6-mer frequency, TF over GST control) | 1.2 fold enrichment (6-mer frequency, TF over GST control) | 1.08 fold enrichment (6-mer frequency, TF over GST control) | 1.24 fold enrichment (6-mer frequency, TF over GST control) | 1.39 fold enrichment (6-mer frequency, TF over GST control) | 1.09 fold enrichment (6-mer frequency, TF over GST control) | 1.1 fold enrichment (6-mer frequency, TF over GST control) | 1.25 fold enrichment (6-mer frequency, TF over GST control) | 1.14 fold enrichment (6-mer frequency, TF over GST control) |  | 1.16 fold enrichment (6-mer frequency, TF over GST control) | 1.08 fold enrichment (6-mer frequency, TF over GST control) | 1.13 fold enrichment (6-mer frequency, TF over GST control) | 1.11 fold enrichment (6-mer frequency, TF over GST control) | 1.19 fold enrichment (6-mer frequency, TF over GST control)
